This is an account of results in PubChem BioAssay AID1233 (SRMLSC, 2008).

Measured potencies and affinities stand elsewhere. The source made the active and inactive calls.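 The calls were made as follows: active = a dose-response curve fit returns a half-maximal inhibitory concentration, extrapolated values included; inactive = the fit returns no such concentration.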

The assay deals with HMG-CoA reductase [Enterococcus faecalis] (UniProt Q9FD70). Briefly: class II HMG-CoA reductase inhibition potency – biochemical, Enterococcus faecalis, confirmation (AID 1233). Particulars: purified E. faecalis HMGR, NADPH absorbance 340 nm kinetics; series mostly up to 100 µM.
`Cc1cc(C)c2c(=O)[nH]c(SCC(=O)N(C)C)nc2n1`: the result was inactive.
Then `C=CCOc1c(Br)cc(CNc2nccs2)cc1OC`, with “inactive”; and `COc1ccc(C/C(C)=N/NS(=O)(=O)c2ccc(Br)cc2)cc1`, with “inactive”; and `NS(=O)(=O)c1ccc(CCN=C(NS(=O)(=O)c2cccs2)c2ccccc2)cc1`, with “inactive”.
Then `O=c1oc2ccccc2c(O)c1C=Nc1cccnc1`, with “inactive”.
Then `COc1ccc(-n2c(SCC(N)=O)nc3sc4c(c3c2=O)CCN(C)C4)cc1`, with “inactive”; and `Cc1nc(NC(=O)COC(=O)CCS(=O)(=O)c2ccccc2Cl)c(Cl)cc1Cl`, with “inactive”.
`CC(C)CC(O)(CC(C)C)C(=O)NNc1ccccc1`: the call was inactive.
`CC(=O)c1cccc(NC(=O)Nc2csc3c2CCCC3)c1`: the result was inactive.
Then `CN(C)S(=O)(=O)c1cccc(NC(=O)Cn2cc(C(F)(F)F)cc(Cl)c2=O)c1`, with “inactive”; and `c1ccc(-c2ccnc3nc(N4CCN(c5ccccc5)CC4)nn23)cc1`, with “inactive”; and `CC(C)OCP(=O)(c1ccccc1)c1ccccc1`, with “inactive”.
Then `Cc1ccc(-c2cc(C(=O)O)n(-c3ccc(S(N)(=O)=O)cc3)n2)cc1`, with “inactive”; and `CC(C)[C@H](NC(N)=O)C(=O)Nc1cccc(S(=O)(=O)N2CCOCC2)c1`, with “inactive”.
`Cc1ccc(S(=O)(=O)N2CCCC(C(=O)NCCCN3CCCCC3C)C2)cc1` (stereo not drawn): the molecule was called inactive.
In the case of `CC(C)NC(=S)N=Nc1c(O)[nH]c2ccc(C(C)C)cc12`, the outcome was inactive.
With `Cc1cc(=O)[nH]c(SCC(=O)C23CC4CC(CC(C4)C2)C3)c1C#N`, the outcome was inactive.
Next, `COC(=O)C1=C(C)NC(C)=C(C(=O)OC)C1C1CC=CCC1` (stereo not drawn): “inactive”.
Next, `Cc1ccccc1NC(=O)Cn1nnc(S(=O)(=O)c2ccc(C(C)(C)C)cc2)c1N`: “inactive”; `O=C(COc1ccccc1C(=O)N/N=C\c1ccc(O)c(O)c1)N/N=C/c1ccc(O)c(O)c1`: “inactive”; `O=C(CCCN1C(=O)/C(=C\c2cccs2)SC1=S)Nc1ccccn1`: “inactive”.
Next, `CCCCCOC(=O)Cn1c(N2CCOCC2)nc2c1c(=O)[nH]c(=O)n2C`: “inactive”.
On to `CCc1cccc2c(C#N)cn(CCOc3ccccc3OC)c12`, for which the molecule was called inactive.
Next, `CCCn1c(=S)[nH]c2ccccc2c1=O`: “inactive”; `CCN(CC)C(=S)NC(=O)c1cccnc1`: “inactive”; `Fc1ccccc1CSc1nncn1NC/C=C/c1ccccc1`: “inactive”.
Next, `Cc1ccc(C(=O)c2c(NC(=O)c3ccccc3)sc(C)c2C)cc1`: “inactive”.
As for `CS(=O)(=O)N1CCc2cc(S(=O)(=O)N3CCCCC3)ccc21`, the call was inactive.
Next, `CCN(C(=O)Cn1cc(C(F)(F)F)ccc1=O)c1c(N)n(Cc2ccccc2)c(=O)[nH]c1=O`: “inactive”; `O=C(COC(=O)Cc1c(Cl)cccc1Cl)NCCC1=CCCCC1`: “inactive”.
Next, `Cc1cccc(C(=O)N2CCC(=O)N(C(COCc3ccccc3)Cc3ccccc3)CC2)c1` (stereo not drawn): “inactive”; `COc1cccc(NC(=O)c2ccc3snnc3c2)c1`: “inactive”; `CCCCOc1ccccc1NC(=O)CC1SC(=NCC)N(CC)C1=O` (stereo not drawn): “inactive”.
Next, `Cc1cc(C)cc(-n2c3nc4ccccc4nc3c3c(=O)n(Cc4ccco4)cnc32)c1`: “inactive”; `COc1ccccc1C(=O)NCC(=O)NC1CCCc2ccccc21` (stereo not drawn): “inactive”; `CCOc1ccc(S(=O)(=O)N(C)CCO)cc1-c1nc2c(C(C)(C)C)nn(C)c2c(=O)[nH]1`: “inactive”.
`Cc1ccc(OCC(O)CN2C(=O)NC(C)(C)C2=O)cc1` (stereo not drawn): the result was inactive.
Next, `CCCCNC(=O)c1ccccc1NC(=O)CCSc1ccccc1`: “inactive”.
